# Experimental data: PubChem BioAssay
# Active and inactive are the calls of the source.
# Legend:
# [1] = small molecules captured by biotinylated probe aFSTL3 – biochemical, small-molecule microarray, fluorescence 635/667, stem cell growth factor project, primary screen (AID 1064); conditions: higher = more signal;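 note: measures binding of the biotinylated anti-FSTL3 antibody to printed compounds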
# [2] = binders from COS7 lysate, DM2A8 probe, primary screen, torsin A project, cell lysate, small-molecule microarray, fluorescence 635/667 (AID 1065); conditions: higher = more signal, COS7 lysate expressing mutant human TOR1A
# [3] = small molecules captured by biotinylated probe aFGF2 – biochemical, small-molecule microarray, fluorescence 635/667, stem cell growth factor project, primary screen (AID 1067); conditions: higher = more signal;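 note: measures binding of biotinylated aFGF2 protein to printed compounds on slides; z-score merges feature fluorescence and signal-to-noise across triplicate slides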
# [4] = small molecules captured by biotinylated probe aFGF10 – biochemical, small-molecule microarray, fluorescence 635/667, stem cell growth factor project, primary screen (AID 1071); conditions: higher = more signal;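 note: score merges 667 nm spot intensity and signal to noise from triplicate slides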
# [5] = target: Neurogenic locus notch homolog protein 2 (Homo sapiens) (UniProt Q04721); test: small molecules binding Notch2 protein – biochemical, small-molecule microarray, 635 nm fluorescence, stem cell growth factors, primary screen (AID 1073); conditions: higher = more signal
# [6] = target: Pro-neuregulin-1, membrane-bound isoform (Homo sapiens) (UniProt Q02297); test: small molecules binding neuregulin-1 protein – biochemical, small-molecule microarray, fluorescence 635/667, psychiatric disease protein project, primary screen (AID 1075); conditions: NRG1 binding, 635 nm fluorescence, higher = more signal;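 note: score combines 667 nm spot fluorescence with signal to noise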
# Chain of Pro-neuregulin-1, membrane-bound isoform (Homo sapiens) (Q02297 whole entry, looked up, the tested form may be a part, canonical isoform): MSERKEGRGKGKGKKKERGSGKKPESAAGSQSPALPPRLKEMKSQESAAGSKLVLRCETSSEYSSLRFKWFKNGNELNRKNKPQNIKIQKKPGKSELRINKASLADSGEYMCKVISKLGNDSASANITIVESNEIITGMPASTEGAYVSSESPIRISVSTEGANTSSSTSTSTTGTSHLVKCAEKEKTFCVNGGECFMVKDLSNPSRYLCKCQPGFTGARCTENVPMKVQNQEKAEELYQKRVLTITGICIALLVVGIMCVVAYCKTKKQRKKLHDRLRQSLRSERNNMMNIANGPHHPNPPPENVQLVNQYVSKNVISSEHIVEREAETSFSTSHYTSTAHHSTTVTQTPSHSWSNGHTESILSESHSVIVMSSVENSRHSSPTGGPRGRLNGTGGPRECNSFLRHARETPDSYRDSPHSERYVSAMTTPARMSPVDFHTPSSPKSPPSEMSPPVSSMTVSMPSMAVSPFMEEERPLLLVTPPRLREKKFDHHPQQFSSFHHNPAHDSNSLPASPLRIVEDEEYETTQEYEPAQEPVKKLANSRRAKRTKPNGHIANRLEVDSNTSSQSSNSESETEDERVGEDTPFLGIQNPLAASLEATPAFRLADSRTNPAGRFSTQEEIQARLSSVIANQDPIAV
# [7] = tested on: Neuregulin-1 EGF-like domain; test: small molecules binding NRG1 EGF domain – biochemical, small-molecule microarray, 635 nm fluorescence, primary screen (AID 1081); conditions: higher = more signal;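 note: binding of the protein to compounds printed on small-molecule microarray slides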
# [8] = FRG1 expression reporter modulators in myotubes – cell-based, C2C12 myotubes, firefly/Renilla luciferase, luminescence, FRG1 inhibition for FSHD, primary screen (AID 1084); conditions: FRG1 promoter luciferase, higher = more signal, called active from +8 up or from −8 down
# [9] = small molecules captured by biotinylated probe aFST – biochemical, small-molecule microarray, fluorescence 635/667, stem cell growth factor project, primary screen (AID 1086); conditions: higher = more signal;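 note: score merges 667 nm fluorescence with signal-to-noise of each printed compound spot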
# [10] = binders of probe aHhip on microarray, primary screen, stem cell growth factor project, biochemical, small-molecule microarray, fluorescence 635/667 (AID 1087); conditions: higher = more signal;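 note: score merges spot fluorescence at 667nm with spot signal to noise ratio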
# [11] = tested on: PRMT1 (protein arginine N-methyltransferase 1); test: small molecules binding arginine methyltransferase PRMT1 – biochemical, small-molecule microarray, 635 nm fluorescence, primary screen (AID 1088); conditions: higher = more signal;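 note: binding of Prmt1 protein to compounds spotted on small-molecule microarray slides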
# [12] = growth effects on S. cerevisiae YJM789 – YJM789 clinical isolate, OD600, 24 h, basal, primary screen (AID 1089); conditions: higher = more signal, called active from +8 up or from −8 down;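 note: growth of clinical yeast isolate S. cerevisiae YJM 789 seeded 1000 cells per well; test concentration not given here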
# [13] = S. pombe growth modifiers, basal conditions – strain 972, OD600, 24 h, no modulator, primary screen (AID 1090);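 note: basal condition with compound alone and no growth modifier present; test concentration not given here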; conditions: S. pombe 972 growth, higher = more signal, called active from +8 up or from −8 down
# [14] = budding yeast growth modifiers under rapamycin – strain BY4716, OD600, 96 h, primary screen (AID 1091); note: test concentration not given here; conditions: S. cerevisiae BY4716 + rapamycin, higher = more signal, called active from +8 up or from −8 down
# [15] = target: Torsin-1A-interacting protein 2 (Homo sapiens) (UniProt Q8NFQ8); test: small molecules binding lysate-expressed LULL1 – cell lysate, human LULL1 lysate, 635/667 nm fluorescence, primary screen (AID 1092); conditions: small-molecule microarray, hLULL1 lysate binding, 635 nm fluorescence; higher = more signal;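 note: probe is lysate of COS7 cells overexpressing human LULL1; score merges per-feature 667 nm fluorescence with signal-to-noise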
# Chain of Torsin-1A-interacting protein 2 (Homo sapiens) (Q8NFQ8 whole entry, looked up): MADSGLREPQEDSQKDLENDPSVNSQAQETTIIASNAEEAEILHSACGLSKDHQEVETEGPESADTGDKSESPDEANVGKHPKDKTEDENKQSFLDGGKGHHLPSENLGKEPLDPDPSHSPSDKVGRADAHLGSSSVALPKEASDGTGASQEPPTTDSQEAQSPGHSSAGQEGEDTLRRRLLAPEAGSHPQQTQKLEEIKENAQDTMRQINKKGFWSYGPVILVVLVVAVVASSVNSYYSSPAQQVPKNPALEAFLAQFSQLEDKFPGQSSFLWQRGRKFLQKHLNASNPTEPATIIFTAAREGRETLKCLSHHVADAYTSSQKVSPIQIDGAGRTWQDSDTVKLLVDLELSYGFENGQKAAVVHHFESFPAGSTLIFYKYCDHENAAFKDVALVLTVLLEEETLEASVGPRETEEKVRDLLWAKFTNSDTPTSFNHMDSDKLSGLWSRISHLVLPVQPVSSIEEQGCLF
# [16] = optical density change of DRC41 E. coli – strain DRC41, OD650, 24 h, E. coli filamentation project, primary screen (AID 1093);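 note: MC1000 strain lacking acrAB efflux and sulA so SOS filamentation is blocked; test concentration not given here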; conditions: E. coli DRC41 growth, higher = more signal, called active from +8 up or from −8 down
# [17] = probe aLefty2 binding to arrayed compounds – biochemical, biotinylated probe, 635/667 nm fluorescence, primary screen (AID 1094); conditions: small-molecule microarray, higher = more signal;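 note: score merges spot fluorescence near 667 nm with spot signal-to-noise ratio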
# [18] = tested on: Noggin (protein binding on small-molecule microarray); test: small molecules binding Noggin protein – biochemical, 635/667 nm fluorescence, primary screen (AID 1095); conditions: 635 nm fluorescence, higher = more signal;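 note: score merges 667 nm feature fluorescence with signal to noise over triplicate slides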
# [19] = target: Neurogenic locus notch homolog protein 3 (Homo sapiens) (UniProt Q9UM47); test: small molecules binding NOTCH3 protein – biochemical, 635/667 nm fluorescence, primary screen (AID 1096); conditions: small-molecule microarray, 635 nm fluorescence, higher = more signal
# Chain of Neurogenic locus notch homolog protein 3 (Homo sapiens) (Q9UM47 whole entry, looked up): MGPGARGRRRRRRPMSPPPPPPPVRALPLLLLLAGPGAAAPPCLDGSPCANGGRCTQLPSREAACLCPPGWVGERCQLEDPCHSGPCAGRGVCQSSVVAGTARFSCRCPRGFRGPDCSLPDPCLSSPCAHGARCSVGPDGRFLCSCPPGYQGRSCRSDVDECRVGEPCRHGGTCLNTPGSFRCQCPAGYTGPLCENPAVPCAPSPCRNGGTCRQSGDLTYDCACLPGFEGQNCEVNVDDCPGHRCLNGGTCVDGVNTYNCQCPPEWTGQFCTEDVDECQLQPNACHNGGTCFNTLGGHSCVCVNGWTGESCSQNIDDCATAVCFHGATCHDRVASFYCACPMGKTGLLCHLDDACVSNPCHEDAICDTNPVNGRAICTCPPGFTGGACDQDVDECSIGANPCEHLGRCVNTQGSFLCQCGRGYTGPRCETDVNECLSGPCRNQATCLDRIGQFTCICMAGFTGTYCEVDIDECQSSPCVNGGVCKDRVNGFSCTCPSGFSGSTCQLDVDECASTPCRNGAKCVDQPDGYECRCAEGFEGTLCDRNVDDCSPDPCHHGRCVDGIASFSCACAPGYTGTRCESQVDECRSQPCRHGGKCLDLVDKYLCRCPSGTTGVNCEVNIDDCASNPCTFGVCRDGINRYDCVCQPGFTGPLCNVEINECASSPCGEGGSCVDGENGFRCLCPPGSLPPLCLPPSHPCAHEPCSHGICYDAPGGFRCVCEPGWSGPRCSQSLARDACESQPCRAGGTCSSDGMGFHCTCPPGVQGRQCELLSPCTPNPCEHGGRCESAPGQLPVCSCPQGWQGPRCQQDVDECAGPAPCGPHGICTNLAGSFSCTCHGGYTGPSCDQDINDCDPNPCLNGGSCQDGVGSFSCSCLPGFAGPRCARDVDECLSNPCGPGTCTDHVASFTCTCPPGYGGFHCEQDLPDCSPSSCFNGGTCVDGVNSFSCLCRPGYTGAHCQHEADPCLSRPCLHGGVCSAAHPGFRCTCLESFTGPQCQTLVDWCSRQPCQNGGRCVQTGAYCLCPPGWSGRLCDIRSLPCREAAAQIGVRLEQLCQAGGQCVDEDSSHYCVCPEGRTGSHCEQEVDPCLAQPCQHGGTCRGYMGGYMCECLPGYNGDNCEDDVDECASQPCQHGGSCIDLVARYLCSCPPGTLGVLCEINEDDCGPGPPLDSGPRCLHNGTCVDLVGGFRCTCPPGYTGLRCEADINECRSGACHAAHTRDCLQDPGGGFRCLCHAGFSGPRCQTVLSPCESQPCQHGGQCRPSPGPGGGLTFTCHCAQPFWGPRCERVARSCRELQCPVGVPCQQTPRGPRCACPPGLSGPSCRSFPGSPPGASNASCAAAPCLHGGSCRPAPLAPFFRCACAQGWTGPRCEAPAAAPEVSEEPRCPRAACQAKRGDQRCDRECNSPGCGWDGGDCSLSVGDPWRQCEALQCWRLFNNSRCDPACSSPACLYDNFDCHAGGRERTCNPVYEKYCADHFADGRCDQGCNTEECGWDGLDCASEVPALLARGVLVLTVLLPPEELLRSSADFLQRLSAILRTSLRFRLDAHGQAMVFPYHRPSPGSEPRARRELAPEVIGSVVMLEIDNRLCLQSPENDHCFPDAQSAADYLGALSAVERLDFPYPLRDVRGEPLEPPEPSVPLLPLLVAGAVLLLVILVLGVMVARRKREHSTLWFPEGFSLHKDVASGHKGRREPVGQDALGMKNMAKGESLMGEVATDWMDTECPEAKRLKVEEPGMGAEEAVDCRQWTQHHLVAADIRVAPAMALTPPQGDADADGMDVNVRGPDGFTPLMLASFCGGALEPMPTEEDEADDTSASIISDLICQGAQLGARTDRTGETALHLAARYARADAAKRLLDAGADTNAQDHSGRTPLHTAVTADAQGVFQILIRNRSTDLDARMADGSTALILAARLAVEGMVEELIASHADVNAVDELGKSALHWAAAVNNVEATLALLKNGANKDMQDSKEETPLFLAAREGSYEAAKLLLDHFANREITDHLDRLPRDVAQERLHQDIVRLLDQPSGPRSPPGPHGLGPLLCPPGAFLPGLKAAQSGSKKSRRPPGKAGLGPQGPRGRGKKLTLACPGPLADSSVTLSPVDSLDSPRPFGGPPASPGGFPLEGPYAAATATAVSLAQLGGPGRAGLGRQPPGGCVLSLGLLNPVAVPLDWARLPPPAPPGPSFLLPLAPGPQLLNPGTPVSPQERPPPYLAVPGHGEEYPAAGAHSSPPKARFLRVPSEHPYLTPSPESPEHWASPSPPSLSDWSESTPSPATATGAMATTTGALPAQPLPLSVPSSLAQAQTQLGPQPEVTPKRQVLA
# [20] = probe aEGFR binding to arrayed compounds – biochemical, biotinylated probe, 635/667 nm fluorescence, primary screen (AID 1097); conditions: small-molecule microarray, higher = more signal;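 note: probe is a biotinylated anti-EGFR antibody binding compounds printed on slides; score combines fluorescence near 667 nm and signal to noise of each spot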
Compound,composite z-score [1],composite z-score [2],composite z-score [3],composite z-score [4],composite z-score [5],composite z-score [6],composite z-score [7],z-score [8],composite z-score [9],composite z-score [10],composite z-score [11],z-score [12],z-score [13],z-score [14],composite z-score [15],z-score [16],composite z-score [17],composite z-score [18],composite z-score [19],composite z-score [20]
COc1cc(CO)cc(I)c1O[C@H]1C=C(C(=O)NCCO)C[C@@H](NCc2ccc(F)cc2)[C@@H]1O,-0.519,0.254,0.0062,1.34,0.366,0.406,-0.0461,-1.14 (inactive),0.245,-0.0645,1.07,1.41 (inactive),-9.13 (active),0.388 (inactive),-0.135,0.944 (inactive),-0.109,0.938,0.305,-0.128
C=CCOC(=O)[C@H]1[C@@H]2C(=O)O[C@@H](c3ccccc3)[C@@H](c3ccccc3)N2[C@@H](c2ccc(OCCOC(=O)[C@@H]3C[C@@H]4C(=O)N5CCC[C@H]5C(=O)N4[C@@H]3c3ccc(O)cc3)cc2)[C@]12C(=O)Nc1ccc(I)cc12,0.011,-0.123,-0.201,0.126,0.344,0.929,0.718,0.308 (inactive),-0.0935,-0.367,1.42,0.882 (inactive),0.25 (inactive),2.77 (inactive),1.03,-0.333 (inactive),-0.138,0.674,0.169,-0.194
C[C@@H]1ON(c2ccc(C(=O)OC(C)(C)C)cc2)[C@H](c2ccc(O)cc2)[C@H]1C(=O)N1C(=O)OC[C@H]1Cc1ccccc1,-0.521,0.707,-0.109,0.8,1.37,0.803,1.05,0.0087 (inactive),0.236,-0.0645,1.56,0.465 (inactive),-0.29 (inactive),1.84 (inactive),1.24,-0.63 (inactive),-0.146,0.525,1.12,-0.0333
COc1ccc(CN(C2=CC[C@@]3(C(N)=O)C(=O)C(Cl)=C(Cl)C(=O)[C@@]3(C#N)C2)S(=O)(=O)c2ccc(Br)cc2)cc1,-0.181,-0.0483,-0.0657,0.497,0.765,0.914,1.11,-0.991 (inactive),0.343,0.0176,-0.196,-1.62 (inactive),-2.63 (inactive),-0.266 (inactive),3.31,1.29 (inactive),0.0496,-0.0701,-0.366,-0.111
C[N+](C)(C)CCCC[C@@H]1NC(=O)[C@H]2C[C@@H](C(=O)NCCCCCCN)[C@@H](c3ccc(O)cc3)N2C1=O,0.239,0.713,0.0797,0.575,1.27,1.99,1.09,-0.194 (inactive),0.901,0.373,1.26,0.731 (inactive),-1.51 (inactive),1.13 (inactive),1.57,0.766 (inactive),0.265,-0.232,0.64,0.155
CC1CC/C=C\[C@H]2OC34C=CCN(c5ccc(Cl)cc5)C(=O)[C@H]3N(CCCCCO)C(=O)[C@]4(C)C2C(=O)O1 (stereo not given in full),0.124,-0.673,-0.16,-1.26,-1.01,0.332,0.429,0.581 (inactive),-0.999,-0.0994,-0.318,0.184 (inactive),0.177 (inactive),-0.166 (inactive),-1,-0.367 (inactive),-0.233,-1.33,-0.394,-0.302
O[C@@H](Cc1ccccc1)[C@@H](/C=C/C1CC1)N(CC#Cc1ccccc1)Cc1cccc(Cl)c1,1.39,-0.393,-0.129,-1.06,-1.32,-0.34,-0.162,-0.976 (inactive),-0.959,-0.227,-0.235,0.949 (inactive),0.322 (inactive),-0.0243 (inactive),-0.0561,1.37 (inactive),0.146,-1.4,-1.08,-0.398
[N-]=[N+]=NCc1ccccc1C[C@@]1(C(=O)NCc2ccccc2)N=C(c2ccc(OCCCO)cc2)O[C@@H]1c1ccccc1N=[N+]=[N-],0.298,0.421,0.0075,0.629,1.33,1.07,1.1,-1.81 (inactive),1.27,0.143,1.18,-1.38 (inactive),1.57 (inactive),6.91 (inactive),2.88,0.213 (inactive),0.198,-0.247,0.412,-0.0831
[N-]=[N+]=Nc1ccccc1[C@@H]1OC(c2ccc(OCCCO)cc2)=N[C@]1(Cc1ccccc1)C(=O)NCC(O)CO (stereo not given in full),1.45,2.11,0.148,0.881,0.138,1.66,1.06,-0.992 (inactive),1.25,0.28,1.55,-0.281 (inactive),-1.4 (inactive),1.32 (inactive),2.65,1.05 (inactive),0.589,0.244,0.0643,0.206
CCCCC(O)C1C=CC2C(=O)N(c3ccccc3)C(=O)C2N1Nc1ccc(C(C)C)cc1 (stereo not given),-0.158,-0.534,0.0662,0.47,1.44,1.85,0.697,-0.875 (inactive),1.13,-0.217,1.37,0.603 (inactive),-0.582 (inactive),0.0624 (inactive),3.01,-1.32 (inactive),-0.122,0.49,1.03,-0.067
CCOc1cc(C(O)C2C=CC3C(=O)N(c4ccccc4)C(=O)C3N2Nc2ccc(C#N)cc2)ccc1O (stereo not given),-0.17,-0.223,0.0024,0.11,1.27,1,0.836,0.163 (inactive),0.0472,0.0139,0.0034,0.453 (inactive),1.15 (inactive),0.726 (inactive),3.3,-0.715 (inactive),0.121,-0.167,-0.0195,-0.133
CC(C)C[C@@H]1NC(=O)[C@@H]2C[C@H](C(=O)NCCCCCN)[C@H](c3ccc(O)cc3)N2C1=O,0.347,0.174,-0.0909,0.335,0.727,1.26,1.3,-0.375 (inactive),0.371,0.0854,1.57,0.563 (inactive),0.32 (inactive),0.965 (inactive),2.57,-0.687 (inactive),-0.109,1.47,0.894,-0.0078
CCC(CC)C(O)C1C=CC2C(=O)N(c3ccccc3)C(=O)C2N1Nc1ccc(C(C)C)cc1 (stereo not given),0.251,-0.207,0.0495,0.687,1.64,1.23,1.28,-0.963 (inactive),1.21,-0.195,1.43,0.727 (inactive),0.065 (inactive),1.23 (inactive),3.12,-0.63 (inactive),0.0659,0.152,1.03,0.118
CCCCC=C[C@@H](NC(=O)c1ccc(-c2ccccc2)cc1)c1ccccc1,-0.0095,-0.0424,-0.021,0.457,1.44,1.55,0.739,0.61 (inactive),0.517,0.21,0.246,0.603 (inactive),-1.45 (inactive),-0.713 (inactive),2.44,-0.444 (inactive),0.179,-0.323,0.496,-0.094
COc1ccccc1CN1C(=O)c2ccccc2[C@@]2(Cc3ccccc3N(CC(F)(F)F)C2=O)[C@@H]1c1ccc(CO)cc1,-0.951,0.252,-0.226,-0.244,0.166,-0.226,0.778,-3.55 (inactive),-0.29,-0.403,0.955,0.17 (inactive),0.181 (inactive),-1.7 (inactive),0.104,1.07 (inactive),-0.332,1.18,0.538,-0.322
CC(C)C(=C=CC[C@H](O)c1cccc(OCCO)c1)C[C@H](O)c1cc(Cl)cc(Cl)c1O,-0.205,-0.178,-0.116,0.792,-0.022,0.462,0.827,0.209 (inactive),0.53,0.0722,1.03,0.834 (inactive),-1.06 (inactive),-0.129 (inactive),2.37,0.236 (inactive),-0.114,0.665,0.964,-0.0626
O=C1C2C=CC(C(O)c3ccc(Br)cc3)N(Nc3ccccc3F)C2C(=O)N1c1ccccc1 (stereo not given),-0.436,0.536,0.0181,0.178,0.776,1.11,1.06,-1.55 (inactive),0.68,-0.0346,0.566,-1.16 (inactive),-0.435 (inactive),-1.26 (inactive),2.97,0.569 (inactive),-0.103,-0.231,0.626,-0.112
CN(C)C(=O)[C@@]1(CCS(=O)(=O)c2ccccc2)N=C(c2ccc(OCCCO)cc2)O[C@H]1c1ccccc1,-0.0356,0.79,0.163,0.746,1.35,2.13,1.34,-0.522 (inactive),1.52,0.0401,1.07,-0.308 (inactive),-0.255 (inactive),0.117 (inactive),3.51,-0.16 (inactive),0.0932,-0.135,1.08,-0.0215
COC(=O)[C@@]1(Cc2ccc(OC)cc2)[C@H]2c3cc(C(=O)N(C)C)n(Cc4ccc(Cl)c(C(F)(F)F)c4)c3C[C@H]2CN1C(=O)c1ccccc1,1.33,0.218,0.262,0.473,1.47,1.39,1.03,0.282 (inactive),1.73,1.71,0.295,1.01 (inactive),1.38 (inactive),2.98 (inactive),3.06,-0.397 (inactive),0.539,-0.0329,1.02,0.35
